Results as given in PubChem BioAssay (NCATS).
Results filed as inconclusive are left out. Entries that show only a call come without a potency. Calls of active or inactive are those of the source. Calls come from the whole dose curve; as a rule, active = well fitted cell-killing curve with a large enough effect; inconclusive = small, poorly fitted or top-dose-only effect, or effect the other way; inactive = flat fitted curve, though single readings scatter.

These compounds were tested on OV90 (assay: Primary qHTS to identify gynecologic anti-cancer compounds using libraries of approved drugs and bioactive compounds (AID 1345084; note: nearly all actives have a fitted effect of over 55% in size)). Settings: Gynecologic cancer cell panel viability, ATPlite luminescence, 48 h; series mostly up to 57.5 µM.
In short: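 Five-point cytotoxicity, 48 h drug exposure at 37 C, 5% CO2, on cells seeded 16 h beforehand. ATP content read by ATPlite luminescence.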

| SMILES | Potency |
| --- | --- |
| Cc1ccnn1-c1ccc(C(=O)N2CCN(S(=O)(=O)c3ccc(Cl)c(C(F)(F)F)c3)CC2)cc1 | inactive |
| Fc1ccc(N2CCCCC2)c(NC(=S)c2ccncc2)c1 | inactive |
| O=C(Cc1c(F)cccc1F)Nc1cc(OCc2ccc(Cl)cc2)ccn1 | inactive |
| CCN(c1cc(-c2ccc(CN3CCOCC3)cc2)cc(C(=O)NCc2c(C)cc(C)[nH]c2=O)c1C)C1CCOCC1 | inactive |
| C/C=C(/C)C(=O)O[C@@H]1C[C@@H](OC(=O)CC(C)C)C2(C)C3C(=O)C=C(C)C2C3C1(C)C (stereo not given in full) | inactive |
| CCOc1cc(C(C)(C)C)ccc1C1=NC(C)(c2ccc(Cl)cc2)C(C)(c2ccc(Cl)cc2)N1C(=O)N1CCN(CCCS(C)(=O)=O)CC1 (stereo not given) | inactive |
| COc1ccc(S(=O)(=O)N2CCC[C@H]2C(=O)Nc2cc(C)cc(C)c2)cc1 | inactive |
| CN(C)C(=O)Nc1cc(-c2ccccc2)ccc1N(C)C | inactive |
| COc1ccc(NC(=O)c2ccc(C(=N)N(C)C)cc2)c(C(=O)Nc2ccc(Cl)cn2)c1 | inactive |
| CC(C)c1cc(-c2ccc(F)c3ccccc23)nc(N)n1 | inactive |
| CNc1cccc(CCOc2ccc3c(c2)CN(CC(F)(F)F)C(=O)[C@H](CC(=O)O)C3)n1 | inactive |
| OC[C@H]1O[C@@H](OC/C=C/c2ccc(O)cc2)[C@H](O)[C@@H](O)[C@@H]1O | inactive |
| Cn1ccc(NC(=O)c2cc(Oc3ccc(C(=O)N4CCC4)c(F)c3)c3c(c2)OC(C)(C)C3)n1 | inactive |
| COc1ccc2nc3n[nH]c(C)c3c(NCCOCCO)c2c1 | inactive |
| CC(=O)Nc1cccc(Nc2ncnc(N3CCC(OCc4ccc(OC(F)(F)F)cc4)CC3)n2)c1C | inactive |
